Cycloheximide cs: counter-screen for Shiga toxin inhibitors: cycloheximide protein synthesis inhibition; 300,000 tested, 12% active; max response, %; AID 2314; cell reporter, cycloheximide protein synthesis inhibition counterscreen; in the data active means max response mostly above about 13%, no sharp cut-off; inactive means mostly below about 14%; further: read at 38.3 µM for the half of the compounds with a filed dose; 0% is about no effect
Shiga inhibitor: inhibitors of Shiga toxin in Vero cells; Vero cells, Shiga toxin protein synthesis inhibition reporter; inhibition, % at 38.7 µM; 290,000 tested, 9.2% active; in the data active means inhibition mostly above about 28%, no sharp cut-off; inactive means mostly below about 43%; further: 0% is about no effect
Lassa entry inh: blocks Lassa virus binding to or entry into cells; Lassa virus pseudotype entry inhibition, cell reporter; Potency, µM (series often up to 37.9 µM), inactives show at the top dose activity change, negative = inhibition, hits mostly inhibitors; 300,000 tested, 1.2% active; AID 540256; calls by dose curve; tested in HEK293 cells; further: potency means the concentration at half of the fitted maximal effect; on the % scale 0 is the no-effect control and ±100 the full control effect; nearly all actives have a fitted effect of over 50% in size
Marburg entry inh: blocks Marburg virus binding to or entry into cells | Potency, µM (titrated, usually from 37.8 µM), inactives show at the top dose activity change, negative = inhibition, actives largely listed as inhibitors | Marburg virus pseudotyped entry inhibition, cell reporter | 300,000 tested, 1.8% active | AID 540276; calls by dose curve; tested in HEK293 cells; further: potency means the concentration at half of the fitted maximal effect; on the % scale 0 is the no-effect control and ±100 the full control effect
* = called active by the depositor; u = inconclusive; x = no result given; [ ] = another dose, or the depositor's remark. In the library only some 12% were active in any assay of this set; here they are far more common.

SMILES	Cycloheximide cs	Shiga inhibitor	Lassa entry inh	Marburg entry inh
C=CC[n+]1c(C)csc1Nc1ccc(C)cc1	24*	37	2%	23%[46.1 µM]
CC1(C)Nc2ccccc2C(=O)N1c1ccc(Br)cc1	x	x	u	-30%
CCOc1ccc(C(=O)Nc2cccc3cccnc23)cc1	6	10	-17%	14%
N/C(=N\OC(=O)Cc1ccc(Cl)cc1)c1ccncc1	-2	28	13%	u
CC1(C)NC(=O)N(CCCOc2ccc3c(c2)CCC3)C1=O	34*	59*	-4%	16%
COC(=O)[C@@H](NC(=O)c1cc(COc2cncc(Cl)c2)on1)c1ccccc1	40*	34	8%	-20%
c1ccc(-c2cnn3nnnc3n2)cc1	1	16	-6%	0%[46.1 µM]
COc1cccc(CSc2nnc(-c3ccc(F)cc3)o2)c1	18*	23	u	1%
O=C(NCCCC(=O)N1CCCCC1)c1ccc(Cl)cc1	-3	8	-2%	14%
O=C(c1ccncc1)c1ccc(NC(=O)c2cccs2)cc1	29*	148*	11%	5%[46.1 µM]
Cc1ccc(NC(=O)Cn2c(=S)[nH]c3ccccc32)cc1	22*	42	-2%	0%[46.1 µM]
CC(=O)Nc1ccccc1-c1ccc(C)o1	16*	16	0%	u
COc1ccc(C(CNC(=O)c2cccc(S(=O)(=O)NCc3ccccc3)c2)N(C)C)cc1 (configuration not stated)	-3	-5	x	x
O=C(O)C1CC(=O)N(c2ccc(OCc3ccccc3Cl)cc2)C1 (configuration not stated)	-4	-4	-11%	1%
O=C(Cc1ccc(Br)cc1)N1CCOCC1	11*	23	u	17%
CC(=O)c1cccc(NS(=O)(=O)c2ccc(N/C=C\C(=O)c3ccc(F)cc3)cc2)c1	37*	122*	u	u
C/C(N)=C(/C#N)C(=O)COC(=O)c1ccccc1Oc1ccccc1	3	9	-22%	-7%
Nc1nc2ccc([N+](=O)[O-])cc2[nH]1	-3	15	x	x
COc1ccc(CNC2CCSc3ccccc32)cc1OC (configuration not stated)	1	-3	-14%	u
Cc1cccc(C(=O)Nc2cccc(NC(=O)c3ccccc3)c2)c1	9	12	-21%	28%
COc1ccc(-c2n[nH]c(=S)n2/N=C/C=C\c2ccccc2OC)cc1	-3	-10	u	-21%
CCOC(=O)c1cc2c(=O)n3ccccc3nc2n(CC(C)C)c1=NC(=O)COc1ccc(Cl)cc1	x	x	20%[46.1 µM]	-3%[46.1 µM]
CC(C)(CNC(=O)CO/N=C1/C=C2CCC3C(C(O)C[C@@]4(C)C3CC[C@]4(O)C(=O)CO)[C@@]2(C)CC1)C(O)C(=O)O (some centres not stated)	-3	4	x	x
CC(C)OC(=O)c1cccc(NC(=O)c2ccccc2)c1	26*	69*	1%	0%
O=C(Nc1cccc(O)c1)c1cccc(S(=O)(=O)N2CCCCCC2)c1	23*	44*	u	u
SMILES	Cycloheximide cs	Shiga inhibitor	Lassa entry inh	Marburg entry inh
Cn1c(SCC(=O)NCc2cccs2)nnc1-c1cccs1	-2	-17	18%	u
COC(=O)c1ccc(NC(=O)CCc2c(C)nn(-c3ccc(N4CCOCC4)nn3)c2C)cc1	x	x	1%[46.1 µM]	x
CCOc1ccc(-c2nnc(SCC(=O)Nc3cccc(C#N)c3)o2)cc1	x	x	27%[46.1 µM]	0%[46.1 µM]
O=C(NNC(=O)c1ccccc1F)c1ccc2nc[nH]c2c1	22*	68	u	15%[46.1 µM]
Cc1ccc(Cl)cc1NC(=O)C1CCN(c2nnc(C)c3c(C)n(-c4ccccc4)nc23)CC1	x	x	-7%[46.1 µM]	x
O=C1N=c2ccccc2=C1c1sc(Nc2ccc(O)cc2)nc1O	12	64*	9%	15%[46.1 µM]
Nc1c(C(=O)c2ccccc2)sc2nsc(SCCN3CCOCC3)c12	23*	29*	-20%	0%[14.2 µM]
CCOc1ccc(C2=NNC(c3cccs3)=Nc3ccc(OC)cc32)cc1OCC	27*	52*	-18%	-17%[46.1 µM]
Clc1cccc(CN2CCc3c([nH]c4ccccc34)C2)c1	-7	x	u	8.9µM*
COC(=O)c1ccccc1NC(=O)c1noc2c1CCCC2	-3	21	0%	16%
COc1ccc(NC(=O)c2ccccc2NC(=O)C2CCCO2)cc1 (configuration not stated)	24*	49*	1%	17%
CCOc1ccc(C(=O)OCC(=O)N2CC(C)OC(C)C2)cc1OCC (configuration not stated)	8	12	0%[46.1 µM]	5%[46.1 µM]
O=C(NNC(=O)c1c(O)c2ccccc2[nH]c1=O)c1ccccc1Br	-4	-8	x	-14%[46.1 µM]
COc1cc2[nH]c(=O)n(CCCCCC(=O)N3CC=C(c4ccccc4)CC3)c(=O)c2cc1OC	10	-5	u	8.9µM*
O=C(CSc1nc2ccccc2[nH]1)c1ccco1	28*	106*	17%	u
CCN(CC)CCCNC(=S)Nc1ccc(Br)cc1	44*	102*	-5%[46.1 µM]	u
Cc1cc(NC(=O)Nc2ccc(Cl)c(Cl)c2)no1	x	x	11%[46.1 µM]	u
O=C(O)c1ccccc1C(=O)Nc1cccc([N+](=O)[O-])c1	-3	5	x	x
CCOc1ccc2[nH]c(C)c(CN3CCOCC3)c(=O)c2c1	-3	18	24%	2%
COCC1CCCCN1Cc1cn[nH]c1-c1ccc2cc(OC)ccc2c1 (configuration not stated)	19*	32*	x	x
COc1ccc(Oc2ccc(C(F)(F)F)cc2NC(=O)c2ccc(OC)cc2)cc1	-2	-9	x	x
CCN(c1ccc(OC)cc1)S(=O)(=O)c1c(C(=O)N2CCCCCC2)c(C)n(C)c1C	x	x	-16%[46.1 µM]	x
Cc1cc(C)c2nc(-c3ccccn3)cc(C(=O)NCc3ccc(S(N)(=O)=O)cc3)c2c1	-2	-6	u	11µM*
COc1ccccc1NS(=O)(=O)c1cc(NC(=O)c2cc[n+]([O-])cc2)ccc1N1CCCC1	-2	-8	-16%	-22%[46.1 µM]
c1csc(CNc2ncnc3nc[nH]c23)c1	16*	15	10%	9%
SMILES	Cycloheximide cs	Shiga inhibitor	Lassa entry inh	Marburg entry inh
CC(=O)N1CCc2[nH]c3ccccc3c2C1	-2	20	-5%	18%
O=C(Nc1ccc(F)cc1)Nc1ccc2c(c1)CCC2	49*	68*	9%[46.1 µM]	4%[46.1 µM]
COc1ccc(NC(=O)COc2ccc(C)cc2)c([N+](=O)[O-])c1	44*	86*	-8%[46.1 µM]	u
COc1ccc(NC(=O)N2CCCC(c3nc(-c4ccc(OC)cc4)no3)C2)cc1 (configuration not stated)	40*	55	u	u
O=c1[nH]c2ccccc2nc1-c1ccccc1	26*	50*	-5%[46.1 µM]	u
O=C(CC1CCCC1)Nc1ccc2c(c1)CCC2	29*	51*	-8%	1%
COc1ccccc1CCC(=O)Nc1nc2ccccc2[nH]1	40*	69*	u	u
COCCn1c(SCC(=O)NNC(=O)c2ccccc2)nc2ccccc2c1=O	2	-12	17%	u
O=C(NC1CCCC1)c1noc2c1CCCCC2	37*	152*	9%	-7%
CCCC(=O)c1c(C)c2ccccc2n1C	-1	36	u	1%

Assay outcomes as filed in PubChem.
